Test systems include HCT-15 colon; HT29 colon; SNB-75 CNS; SNB-19 CNS; U251 CNS; PC-3 prostate; SK-MEL-5 melanoma; UACC-62 melanoma; LOX IMVI melanoma; SK-MEL-28 melanoma; SK-MEL-2 melanoma; EKVX NSCLC; SN12C renal; UO-31 renal; TK-10 renal; ACHN renal; CAKI-1 renal; A498 renal; CCRF-CEM leukemia; MOLT-4 leukemia.
Common to all, as to experiment: NCI-60 one-dose screen, 48 h (100 = growth as untreated, 0 = no growth, -100 = all killed)
Holding throughout (conditions): 10 µM unless noted

Compounds without any hit were thinned out: in the full panel of roughly 83,000, 20% have a hit.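 Values shown are percent growth following 48 h exposure of cells in 96-well plates to a single concentration of compound; below 10 was considered active.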 A number with no mark means an inactive call. Calls of active or inactive are those of the source.

Turning to `O=c1oc2ccc(-c3ccc(F)cc3F)cc2c(=O)n1-c1ccc(Br)cc1F`, the growth with HCT-15 colon was 47.4%; in the experiment on HT29 colon it was 109%; in the experiment on SNB-75 CNS, 73.9%; in the experiment with SNB-19 CNS it was 71.7%; in the experiment with U251 CNS, 64%; with PC-3 prostate it was 78.9%. For the same molecule, the growth was 15% in the experiment with SK-MEL-5 melanoma; 21.1% with UACC-62 melanoma; 88.2% with LOX IMVI melanoma; 77.3% in the experiment with SK-MEL-28 melanoma; 41% with SK-MEL-2 melanoma; 73.5% in the experiment with EKVX NSCLC. For the same molecule, the growth in the experiment on SN12C renal is 46.2%; with UO-31 renal it was 84.5%; in the experiment with TK-10 renal it was 64.8%; with ACHN renal it was 80.5%; in the experiment on CAKI-1 renal, 61.9%; in the experiment with A498 renal, 37.4%. Besides, the growth with CCRF-CEM leukemia is 56.3%; in the experiment on MOLT-4 leukemia, 57.8%.
Take `O=S(=O)(Oc1ccc(-c2cn3ccoc3n2)cc1)C1CCCCC1`: the growth is 62.7% in the experiment on HCT-15 colon; 96.7% in the experiment on HT29 colon; 124% in the experiment on SNB-75 CNS; 97.1% in the experiment with SNB-19 CNS; 104% with U251 CNS; 91.5% with PC-3 prostate. Moreover, the growth with SK-MEL-5 melanoma is 91.1%; with UACC-62 melanoma it was 85.3%; in the experiment on LOX IMVI melanoma, 100%; with SK-MEL-28 melanoma, 100%; in the experiment with SK-MEL-2 melanoma, 99.4%; with EKVX NSCLC, 100%. Also, the growth with SN12C renal was 103%; in the experiment with UO-31 renal it was 97.4%; in the experiment with TK-10 renal, 105%; in the experiment with ACHN renal, 105%; with CAKI-1 renal, 92.3%; in the experiment with A498 renal it was 90%. Also, the growth in the experiment with CCRF-CEM leukemia is 87.2%; in the experiment with MOLT-4 leukemia, 93.5%.
`N#Cc1c(-c2ccc(F)cc2)cc(-c2c[nH]c3ccccc23)nc1-c1c[nH]c2ccccc12`: the growth in the experiment on HCT-15 colon is 99.6%; in the experiment with HT29 colon, 110%; in the experiment on SNB-75 CNS it was 98.6%; in the experiment with SNB-19 CNS it was 102%; with U251 CNS, 94.9%; with PC-3 prostate, 103%. The growth with SK-MEL-5 melanoma was 100%; in the experiment on UACC-62 melanoma it was 98.3%; with LOX IMVI melanoma it was 107%; in the experiment with SK-MEL-28 melanoma, 107%; in the experiment with SK-MEL-2 melanoma, 96.1%; with EKVX NSCLC it was 92.8%. Besides, the growth in the experiment with SN12C renal is 98.8%; in the experiment with UO-31 renal it was 84.7%; with TK-10 renal, 128%; with ACHN renal, 102%; in the experiment with CAKI-1 renal, 92.5%; in the experiment on A498 renal, 89.4%. The figures for the growth in the experiment with CCRF-CEM leukemia and in the experiment on MOLT-4 leukemia were 102% and 103%, respectively.
Regarding `CC(C)(C)c1cc(NC(=O)Nc2ccc(-c3cn4c5c(sc4n3)CCc3cn(CCCN4CCCCC4)cc3-5)cc2)no1`, the growth in the experiment with HCT-15 colon is -82.7% (active); with HT29 colon, -50.7% (active); with SNB-75 CNS, 39.5%; in the experiment with SNB-19 CNS, -83.5% (active); with U251 CNS, -86.3% (active); with PC-3 prostate, -74.8% (active). Also, the growth in the experiment with SK-MEL-5 melanoma is -51.9% (active); with UACC-62 melanoma, 98%; with LOX IMVI melanoma, -96.2% (active); with SK-MEL-28 melanoma it was -89.8% (active); in the experiment with SK-MEL-2 melanoma, 108%; in the experiment on EKVX NSCLC, -80.5% (active). The growth with SN12C renal was -86.3% (active); in the experiment on UO-31 renal, -70.3% (active); in the experiment with TK-10 renal it was -89.3% (active); in the experiment with ACHN renal, -99.7% (active); in the experiment with CAKI-1 renal it was -97.2% (active); in the experiment with A498 renal, 74.5%. In addition, the growth in the experiment with CCRF-CEM leukemia was 3.37% (active); in the experiment with MOLT-4 leukemia, -10.9% (active).
For `O=C(CCCCCCNC(=O)C(O)(O)C(F)(F)F)Nc1ccc(-c2ccccc2)cc1`, the growth in the experiment with HCT-15 colon was 9.19% (active); with HT29 colon, 4.75% (active); in the experiment with SNB-75 CNS, 40.4%; in the experiment on SNB-19 CNS, 15.2%; with U251 CNS, -3.64% (active); in the experiment with PC-3 prostate, 28.7%. Besides, the growth was -41.5% (active) in the experiment on SK-MEL-5 melanoma; -61.4% (active) in the experiment with UACC-62 melanoma; -77.4% (active) with LOX IMVI melanoma; 5.07% (active) in the experiment with SK-MEL-28 melanoma; -37.4% (active) in the experiment with SK-MEL-2 melanoma; 34.2% with EKVX NSCLC. The growth is 14.6% with SN12C renal; -1.11% (active) in the experiment on UO-31 renal; 5.83% (active) with TK-10 renal; -18.3% (active) in the experiment with ACHN renal; 2.61% (active) with CAKI-1 renal; -7.85% (active) in the experiment on A498 renal. For the same molecule, the growth was 23.6% with CCRF-CEM leukemia and 14.1% with MOLT-4 leukemia.
Consider `C#CCn1cc(/C=N/Nc2nc(-c3ccc(Br)cc3)cs2)c2ccccc21`, for which the growth with HCT-15 colon is 95.3%; with HT29 colon it was 104%; in the experiment on SNB-75 CNS it was 95.4%; in the experiment with SNB-19 CNS, 96.6%; in the experiment on U251 CNS it was 101%; in the experiment on PC-3 prostate, 91.7%. Besides, the growth in the experiment on SK-MEL-5 melanoma was 98.7%; in the experiment on UACC-62 melanoma it was 91.5%; in the experiment on LOX IMVI melanoma it was 94.4%; with SK-MEL-28 melanoma, 103%; in the experiment on SK-MEL-2 melanoma, 104%; in the experiment with EKVX NSCLC, 63.9%. Besides, the growth in the experiment on SN12C renal was 95.1%; with UO-31 renal, 81.4%; in the experiment on TK-10 renal it was 162%; in the experiment on ACHN renal, 98%; in the experiment on CAKI-1 renal, 106%; in the experiment on A498 renal it was 94.7%. The growth in the experiment on CCRF-CEM leukemia and in the experiment on MOLT-4 leukemia was 101% throughout.
With `CN(C)c1ccc(/C=N/Nc2nc(N/N=C/c3ccc(N(C)C)cc3)nc(N3CCCCC3)n2)cc1`, the growth in the experiment with HCT-15 colon is 0.121% (active); with HT29 colon it was -4.67% (active); with SNB-75 CNS, 101%; in the experiment on SNB-19 CNS, 86%; with U251 CNS, 50%; in the experiment on PC-3 prostate, 84.8%. The growth is 86.7% in the experiment with SK-MEL-5 melanoma; 101% in the experiment with UACC-62 melanoma; -73.3% (active) in the experiment on LOX IMVI melanoma; 41.7% with SK-MEL-28 melanoma; 111% in the experiment with SK-MEL-2 melanoma; 97% in the experiment on EKVX NSCLC. In addition, the growth was 50.4% in the experiment on SN12C renal; 80.3% in the experiment on UO-31 renal; 118% with TK-10 renal; 32.4% in the experiment with ACHN renal; 89.9% in the experiment on CAKI-1 renal; 115% with A498 renal. The values for the growth in the experiment on CCRF-CEM leukemia and with MOLT-4 leukemia were 25.8% and 12.1%, respectively.

For the origin of these results see PubChem BioAssay (NCI).
